Measurements reported in ChEMBL document CHEMBL3988442, “University of Dundee, Small-Polar-MMV Screening Library” (2021).
Screen size: about 48,000 compounds; about 13,000 (27%) showed an effect of 50% or more. The list shows a part of the results.

tested on: Wolbachia pipientis; experiment: Anti-Wolbachia Cell-Based Screen; format: functional; design: scale not given: in the data most compounds retested in dose-response had high values; settings: 5 µM

Structure (SMILES) | Percent Effect
CN(c1ccncn1)C1CC2(CCN(C(=O)c3cccn3C)C2)C1 (configuration not stated) | 100.1%
Cc1nc(N2CCN(C(=O)c3ccc(O)cc3)CC2)c2cnn(C)c2n1 | 3.35%
CC(C)CNC(=O)c1nc2c(s1)CCN(C(=O)c1cccnc1)CC2 | -3.468%
CC(C)c1nc(CNc2ccc(N3CCC(CO)CC3)cn2)cs1 | 0.232%
CC(NC(=O)N(C)Cc1ccsc1)c1ccc2c(c1)OCO2 (configuration not stated) | -7.719%
CC(C)(C)C(=O)NCC(=O)NC1CC(c2cccc(Cl)c2)C1 (configuration not stated) | -7.236%
COCC1c2c(cnn2CC2CC2)CCN1Cc1ccc(C)o1.O=C(O)C(F)(F)F.O=C(O)C(F)(F)F (configuration not stated) | 107.5%
CCC(C)(C)NC(=O)Cn1cc(C(N)=O)c(-c2ccccc2)n1 | -8.057%
Cc1ncsc1CNC(=O)N1CCN(Cc2ccccc2)CC1C (configuration not stated) | -7.787%
Cc1ccc(CCNC(=O)NCc2cccc(OC(F)F)c2)cn1 | -2.718%
COC(C)C(=O)Nc1cc(C(=O)N2CCSCC2)ccc1C (configuration not stated) | -22.96%
CN(Cc1nc(Cc2cccc(F)c2)no1)C1CCOCC1 | 108%
Cc1noc(C(C)N2CCN(CCC(=O)N3CCOCC3)CC2)n1 (configuration not stated) | 136%
N#CC1(C(=O)N2CCN(Cc3ccon3)CC2)CCC1 | -11.71%
Cc1nn(C)c(C)c1CC(=O)N1CCC(N(C)c2cccnn2)CC1 | -21.95%
COc1ccc2c(c1)C(NCCc1c(C)noc1C)CCCO2 (configuration not stated) | -2.374%
Cc1c2ncn(CC(=O)NC(C)C)c(=O)c2nn1C | -0.5924%
COCC(=O)N1CCCC1c1csc(Nc2cnccn2)n1 (configuration not stated) | 91.87%
O=C(O)C(F)(F)F.O=C(c1ccco1)N1C[C@@H]2CN(c3ccccn3)C[C@@H]2C1 | -23.25%
C=C(C)COc1ccccc1CNC(CC)c1ccnn1C (configuration not stated) | -26.14%
Cc1ccc2[nH]c(-c3cn(C4CCNCC4)nn3)nc2c1C | 9.5%
CN(C(=O)c1cc(Cl)c[nH]1)C1CCN(c2ccccn2)CC1 | -4.084%

Structure (SMILES) | Percent Effect
Cc1ncn(-c2cc(N3CCN(S(C)(=O)=O)CC3)ncn2)c1C | -0.4612%
CC(C)Cc1nc(CN2CCC3(CCCO3)CCC2=O)no1 (configuration not stated) | -10.71%
CCn1ncc2c1C(COC)CN(Cc1ccco1)C2 (configuration not stated) | 102.5%
O=C(NCCc1csc(-c2cnccn2)n1)c1cnn[nH]1 | -5.851%
CCc1nc(NC(=O)N(C)Cc2ccoc2)nn1C | 2.955%
CNc1nc(CNC(=O)Nc2ccc(OC(C)C)cc2F)cs1 | 6.813%
O=C([C@H]1CCCO1)N1CC[C@@H](O)[C@@H]1Cc1ccccc1 | 97.77%
Cc1noc(C)c1S(=O)(=O)N1CCC(Oc2cccnn2)CC1 | -5.902%
Cn1cc(C(=O)N2CC[C@@H]3[C@@H]2CCN3Cc2ccccc2)cn1.O=C(O)C(F)(F)F | -15.71%
Cn1cc(C[C@H]2[C@H](N3CCOCC3)CCN2C(=O)c2ccoc2)cn1 | -12.72%
Cc1cccc(CN2Cc3[nH]nc(COc4cccnc4)c3C2)n1.O=C(O)C(F)(F)F.O=C(O)C(F)(F)F.O=C(O)C(F)(F)F | 3.508%
O=C(NCCCNc1cccnc1)c1ccc2nccn2c1 | 1.237%
Cc1ccc([C@@H]2CN(C(=O)c3csc(C)n3)C[C@H]2NC(=O)C2CC2)cc1 | -2.75%
NC(=O)CN(C(=O)Cc1ccc(C(F)(F)F)cc1)C1CCCC1 | 1.7%
CC(C)n1ncc2c1NC(=O)CSC2C(C)(C)C (configuration not stated) | 1.885%
OCC1CCCN1c1cc(NCc2ccc(Cl)s2)ncn1 (configuration not stated) | 16.81%
CNC(=O)N1CC[C@@H]2CN(Cc3cccc(OC)c3)S(=O)(=O)[C@@H]2CC1 | 89.38%
COCCCNC(=O)CN(C)C(=O)c1cc(C)sc1C | -3.68%
OCc1cc2ccccc2nc1NCC1CCN(CC(F)(F)F)C1 (configuration not stated) | -4.701%
CCN(CC)C1(Cc2cc(-c3cccc(O)c3)on2)COC1 | -3.325%
COc1cccc(-c2nccc(C3CCCN3C)n2)c1 (configuration not stated) | 102%
CCN1C(=O)C(c2ccccc2)CC12CCN(S(C)(=O)=O)CC2 (configuration not stated) | -8.52%

Structure (SMILES) | Percent Effect
CCn1c(C)nnc1CN(C)C1CCN(Cc2ccccn2)C1 (configuration not stated) | 15.92%
Cc1ccccc1N1CCCN(C(=O)CCc2ccncc2)CC1 | 5.689%
NCc1cccc(-c2cccnc2C(=O)NCCCN2CCOCC2)c1 | 156.6%
Cn1ncc(NC(=O)Cn2ccc(-c3cccc(F)c3)n2)n1 | -3.857%
Cn1nc(COCC2CC2)c2c1CN(CC1CC1)CC2.O=C(O)C(F)(F)F.O=C(O)C(F)(F)F | 100.4%
COCC(=O)N[C@@H]1CN(Cc2c[nH]nc2-c2cccs2)C[C@H]1O | 113.8%
CC1COCCN1C(=O)c1cnccn1 (configuration not stated) | 93.18%
CC(C)N1CCC(c2ccnc3c(C(=O)N4CCCC4)ncn23)CC1 | -18.47%
Cc1cc(NC(=O)NCCc2ccc3c(c2)OCCO3)n(C)n1 | -3.946%
CCOc1cc(C(=O)N2CCCC(c3cc(C(N)=O)[nH]n3)C2)ccn1 (configuration not stated) | -0.59%
Cn1cc(NC(=O)c2ccccn2)cc(Cl)c1=O | -1.878%
Cc1cnc(C(=O)N2CCCN(Cc3cnn(C(C)C)c3)CC2)cn1 | 1.046%
O=C(CNC(=O)C1CC1)NCC1CCCC1 | -13.86%
CNC(=O)c1cccc(CN2CCC(N(C)Cc3noc(C)n3)C2)c1 (configuration not stated) | 9.379%
Cc1nc(CN2CCC3(CCCO3)CCC2=O)no1 (configuration not stated) | 31.71%
Cl.Cl.Cl.O[C@@H]1C[C@@](CNCc2ccccn2)(COc2cccnc2)C[C@@H]1O | -17.47%
COc1cccc(C(=O)N2CCOCC2CN(C)C)c1OC.O=CO (configuration not stated) | 3.966%
CCN(CC)S(=O)(=O)NCCc1cc(C)ccc1OC | 2.679%
Cc1ncc(COc2ccc(N(C)S(C)(=O)=O)cc2)s1 | -0.05196%
Cc1nn(C)c(C)c1NC(=O)CNc1ccc(F)c(C(F)(F)F)c1 | -4.336%
Cc1cc(N2CCOC(c3ccc(C(N)=O)cn3)C2)ncn1 (configuration not stated) | 105.9%
CCn1ncc2c1C(COC)N(C(=O)c1cscn1)CC2.O=C(O)C(F)(F)F (configuration not stated) | 99.84%

Structure (SMILES) | Percent Effect
O=C(CCc1cscn1)N1CCCC1c1noc(C2CC2)n1 (configuration not stated) | 2.466%
COCCN1CCn2c(CN(C)C(C)C)cnc2C1.O=C(O)C(F)(F)F.O=C(O)C(F)(F)F | 115.3%
NC(=O)C1CCN(Cn2nc(-c3ccc(F)cc3)oc2=O)CC1 | -1.438%
NC(=O)c1cc(C2CCCN(C(=O)CCc3ccccn3)C2)n[nH]1 (configuration not stated) | 94.78%
CCOCC1c2c(cnn2CC2CC2)CCN1C(=O)c1ccncn1.O=C(O)C(F)(F)F (configuration not stated) | -2.874%
O=C(NCCCN1CCOCC1)C1CCCN(Cc2ccco2)C1 (configuration not stated) | 1.976%
CCS(=O)(=O)N1CCc2c(nc(C3CCCN3)nc2NC)C1.Cl (configuration not stated) | 89.89%
COC1CCN(C(=O)Cn2cccc(C(F)(F)F)c2=O)C1 (configuration not stated) | -0.2293%
CNC(=O)c1cc(C2CCCNC2)n[nH]1.Cl (configuration not stated) | 96.41%
CCn1ccnc1CN1CCCC1c1c(C)nn(C)c1OC (configuration not stated) | -25.16%
Cc1cc(C)c2ncn(CCC(C)O)c(=O)c2c1 (configuration not stated) | -16.19%
NC(=O)c1cccc(CCNCc2cnc(C3CCC3)s2)c1 | -3.682%
CCCC(=O)NCc1cccc(C(=O)OC)c1 | -9.94%
CC(=O)N1CC2(CCCCN2Cc2ccc(Cl)cc2)Cc2ccccc21 (configuration not stated) | 100.4%
CCc1cc(NCCNc2ccncc2C)n2nc(C)c(C)c2n1 | 11.08%
COc1ccc(CN2CCC(O)CC2)c(OC)c1 | -14.46%
Cc1noc(C2CCN(C(C)c3nc(C4CC4)no3)CC2)n1 (configuration not stated) | 2.218%
Cc1ccc(N2CCCC(NCC(=O)NC(C3CC3)C3CC3)C2)nn1 (configuration not stated) | 84.95%
COCCCN(C)[C@@H]1c2ccccc2C2(CCNCC2)[C@H]1O | 9.06%
O=C1NCC2(CCCN(C(=O)c3ccc4c(c3)CCCO4)CC2)O1 (configuration not stated) | 15.15%
CC(C)(C)n1ncc(NCC(O)c2ccccc2C(F)(F)F)c(Cl)c1=O (configuration not stated) | 100.7%
CS(=O)(=O)NC1CCCN(C(=O)NCc2ccccc2Cl)C1 (configuration not stated) | 118.4%

Structure (SMILES) | Percent Effect
COc1cc(/C=C/c2ncc(C(=O)O)s2)cc(OC)c1 | 4.44%
CN(Cc1cccnc1)Cc1cn2c(n1)CN(C1CCOCC1)CC2 | 108.1%
CCC1CN(CC(=O)N2CCN(C(C)=O)CC2)CCN1CCOC (configuration not stated) | 107.2%
CCC(Nc1nccc(C2CCCC2)n1)c1ccncc1 (configuration not stated) | -45.04%
CCSCCC(=O)NC1CCN(C(C)c2ccccc2)CC1 (configuration not stated) | -12.67%
Cc1nsc(NC(=O)NC2CCN(C)CC2)n1 | -30.6%
CC1COCCN1Cc1nc(-c2ccc(F)cc2)no1 (configuration not stated) | 110.9%
CCn1c(C)nnc1CN(C)C1CCN(Cc2nnc(C3CC3)o2)C1 (configuration not stated) | 99.37%
CC(C)(C)C(O)CN1CCN(CC(=O)NC2CCOCC2)CC1 (configuration not stated) | 4.367%
CC(=O)N(C)Cc1ccccc1NCc1c(C)noc1C | 25.91%
Cc1cc(C2CCCN(Cc3ncc(C)o3)C2)n[nH]1 (configuration not stated) | -4.273%
COC(=O)c1cccc2nc([C@H]3CCN(Cc4ccccc4C)C3)oc12 | 0.4423%
CN(CCn1cccn1)S(=O)(=O)N1CCCC1c1ccco1 (configuration not stated) | -2.44%
CC(C)N1CCC(C(=O)N[C@H](C(=O)O)c2cccc(F)c2F)CC1 | 23.96%
Cc1nc(COC[C@]23COC[C@H]2CN(Cc2ccoc2)C3)cs1.O=C(O)C(F)(F)F | -5.417%
CC(C)c1nc(C2CCCN2CCN2CCCCC2)no1 (configuration not stated) | 99.79%
CN(CCn1cccn1)C1CCCN(Cc2noc(C3CC3)n2)C1 (configuration not stated) | 100.3%
COc1ccccc1CCNC(=O)NC(C)COCC(F)(F)F (configuration not stated) | -18.36%
CC(C)n1ccnc1C1CCN(C(=O)C2COc3ccccc3O2)CC1 (configuration not stated) | -5.747%
